Results reported in the supplement of paper PMC3334620.
Whole data set: some 33,000 sequences, median “E-score (-0.5 to 0.5)” near -0.036, cut for the highest 2% near 0.37. Only a selection was taken, and the highest values are over-represented in it overall.

What follows are sequences tested against T1, Yer064c (UniProt P40041) (assay: PBM E-score (8-mer binding enrichment) (E-score (-0.5 to 0.5)); higher = stronger / more preferred TF binding). Details: protein concentration: 200 nM; construct: GST-full length.
T1 sequence: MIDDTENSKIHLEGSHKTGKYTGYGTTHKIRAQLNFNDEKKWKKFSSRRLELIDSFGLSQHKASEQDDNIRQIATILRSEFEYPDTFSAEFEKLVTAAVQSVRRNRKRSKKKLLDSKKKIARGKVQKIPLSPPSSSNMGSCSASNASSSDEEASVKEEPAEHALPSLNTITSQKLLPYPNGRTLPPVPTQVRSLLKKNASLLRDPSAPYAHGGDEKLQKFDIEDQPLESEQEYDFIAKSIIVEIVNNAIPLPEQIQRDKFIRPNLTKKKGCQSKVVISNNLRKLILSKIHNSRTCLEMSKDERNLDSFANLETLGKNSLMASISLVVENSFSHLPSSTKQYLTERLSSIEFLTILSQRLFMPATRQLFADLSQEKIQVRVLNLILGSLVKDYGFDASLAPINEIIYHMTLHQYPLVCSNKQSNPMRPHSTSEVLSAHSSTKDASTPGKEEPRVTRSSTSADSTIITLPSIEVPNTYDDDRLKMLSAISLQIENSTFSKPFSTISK
Procedure: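 Universal 'all 10-mer' protein binding microarrays (Agilent AMADID 015681) probed with GST-tagged S. cerevisiae TFs (full-length or DBD) made by in vitro transcription/translation (PURExpress), about 100-200 nM. Bound TF was detected with fluorescent anti-GST. Each ungapped 8-mer (which stands for itself and its reverse complement) is scored by the PBM enrichment score (E-score), a modified Wilcoxon-Mann-Whitney statistic from -0.5 to +0.5, computed with the Universal PBM Analysis Suite. Scale: above 0.35 generally sequence-specific binding.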

Sequence | PBM E-score
AGTAAACC | -0.0239
GGAAGTCC | 0.0559
GTTGACAA | -0.00857
GAGTTGCC | -0.149
ATGATTGA | 0.423
CAGGATAA | -0.208
GCGTCAGA | -0.116
GAGAGTCA | 0.481
CCGGGGGC | -0.128
CACCTACG | 0.0159
CTCGACTA | 0.299
GACTATAA | 0.389
TACTCACA | 0.367
ATCCTGGG | -0.0196
AGGATGAT | 0.281
GCAAAGCC | -0.263
ACTCTTAG | 0.198
ATAAAACC | 0.0678
ATGCGGCG | -0.174
AATTACCT | 0.0151
TGAGTCCA | 0.397
GGATCGTA | -0.118
TGGCTAAA | 0.306
AATTATGA | 0.248
GTGGTTAA | 0.222

Sequence | PBM E-score
CTTTAGTA | 0.14
CGATCACC | -0.0685
ACTCTCAA | 0.257
CGGCTGAA | 0.0435
AGAATCAC | 0.374
AAGGAAGG | -0.0955
AACTCCGC | -0.0186
GGGTTTCA | -0.23
AAGTCGGC | -0.0537
ATCCATCC | 0.0305
AAGTCACA | 0.414
AAAGCTTA | -0.0514
AGTCACTC | 0.467
GCGACTAC | 0.391
AAGCGACC | -0.161
GACTATCA | 0.394
CACTCGAC | -0.0515
CATCATGA | 0.294
ACGCGACT | 0.376
AATCATCA | 0.463
CAGTCACC | 0.423
ACCTCGGC | -0.153
CTCCGTGC | -0.156
ATGATTTA | 0.415
AGGACTGC | 0.13

Sequence | PBM E-score
ATGAGTTC | 0.327
ACGATTCA | 0.298
CGTAGTAA | -0.0636
ATTGGCTA | 0.0683
CCGAAAAA | 0.0649
ACATCACA | -0.0462
CAATCAAG | 0.212
AAGCTTGG | -0.0782
AGACTTAA | 0.195
AGCGGCGA | -0.0237
AACTCGCC | -0.0941
GACTAAGA | 0.444
GGCCTGTA | -0.386
CCAGAGTA | -0.0992
AAGTCAAT | 0.305
AGACTACA | 0.344
ACGAGTCA | 0.48
AAAAACCC | -0.204
CGTTAGAC | -0.00028
ATTAGCCG | -0.106
GAGTCAGA | 0.472
ATAGAGTC | 0.371
GTAACTTA | 0.166
CTTTGAGA | 0.179
GCAGTCAC | 0.435

Sequence | PBM E-score
TACTCCAA | 0.00552
AATCAGCG | 0.344
ATTGATTC | 0.301
ACGGAGAT | 0.0115
AGGTGACG | -0.188
CATGAGTA | 0.341
GCCCCCAC | -0.265
CTAGTCGA | 0.214
GCGTAGAC | -0.0194
ATGAGTAC | 0.415
GAAGCGGA | -0.189
GGATTAAA | 0.205
GGAGTCGA | 0.212
GAAAGTCA | 0.428
ATCAGAAC | 0.127
CATAATCA | 0.413
AATCAGGG | 0.271
GGAATTCA | -0.0346
ATCTCTAG | -0.0229
GAGTCGGA | 0.395
GCCCTAGA | -0.316
CGTGACAA | -0.253
AAGAGTCT | 0.355
AGTCACGG | 0.469
CATCCGAA | 0.123

Sequence | PBM E-score
GAAGTCAA | 0.357
ACGAGAAT | -0.125
AGAGGCGG | -0.16
CCGAGGAC | -0.0294
CAATCACA | 0.346
AATCACGC | 0.391
AGGTGCAC | -0.143
AAGTACTC | 0.282
AAACACAC | 0.0803
ATCATTTA | 0.327
GCAGACTA | 0.309
GAGACATA | 0.334
GGAGGACC | -0.37
CATAACCA | 0.071
GAATGCCA | -0.127
GATCACCC | 0.00825
CTTAGTTA | 0.221
CGTCATTA | -0.0609
GTCGTACA | 0.19
AAGTCTTA | 0.213
TGGTCAAA | -0.0461
AAACACTG | 0.0608
ACGAATCT | 0.123
AGAAGTCG | 0.207
AGTCAGTC | 0.442

Sequence | PBM E-score
AATCAGTC | 0.368
AAGGACTA | 0.375
ACTGATTC | 0.319
ATTACTAG | 0.0126
CTGCACCC | -0.223
GGTTTCTA | -0.133
CCTTTATC | -0.243
GAAGAGCC | -0.222
ACAAGTCG | 0.0706
AACTACTA | -0.0232
AGTCATAC | 0.486
AGGACTCA | 0.468
ATTCATCC | 0.119
AAAATATA | 0.102
AAGATTTC | 0.0103
TGCGGACA | -0.121
GTGATTTA | 0.35
ACTCAGAT | 0.339
AGTCGCTC | 0.382
AGATGACC | 0.136
CTGGAGTA | 0.0648
AATAGGAG | -0.113
CTTAGTAA | 0.161
CGTCAGGA | -0.0376
GGGAATAA | -0.128

Sequence | PBM E-score
TAGTCGAA | 0.243
CACTCAGA | 0.0961
AGACTAAC | 0.413
GCTTCGAC | -0.126
CAGTCTTA | 0.278
AGTCAAGG | 0.392
CCCGGACG | -0.193
ACACGACT | 0.408
GGGGTGGA | -0.205
TATAATCA | 0.387
ACGGGCTA | -0.288
AGAGACAA | -0.175
GCCCCGGA | -0.22
AATCATAA | 0.418
ATGAGCCA | 0.396
CATGAGAC | 0.322
AATCAATG | 0.236
AATAGTCT | 0.297
GAGATAGA | -0.206
GACACGCA | -0.104
GGGACTAA | 0.323
CCACGTTC | -0.218
TAGCTAAA | 0.0446
ACCGCCCA | -0.117
GCGACTGA | 0.31
